# Bioassay records deposited in PubChem BioAssay by National Center for Advancing Translational Sciences (NCATS).
# In the library only some 5.8% were active in any assay of this set; here they are far more common.
# PINK1 modulator: PINK1 expression modulation | Potency, µM (series often up to 76.6 µM), for inactives: at the highest dose activation (PINK1 increase), hits mostly activators | PINK1 immunofluorescence, high-content cytometry, 24 h | actives 0.2% (n = 410,000) | AID 624263; active means well fitted activation curve with a large enough effect; inconclusive means small, poorly fitted or top-dose-only effect; cell line not stated here; further: % of control where 0% means no effect; nearly all actives have a fitted effect of over 65% in size
#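 PINK1 protein, normally rapidly degraded, was detected by immunofluorescence after 24 hour compound treatment of a stable cell line. Titration data (5 concentrations) came from laser-scanning cytometry, with CCCP-treated wells as controls.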
# KB-3-1 tox: kills parental KB-3-1 adenocarcinoma cells. Potency, µM (highest dose often 46.1 µM), hits mostly cytotoxic. AID 1347075. actives 1.4% (n = 400,000). KB-3-1 viability, CellTiter-Glo ATP luminescence, 72 h; further: on the % scale 0 is the no-effect control and ±100 the full control effect; nearly all actives have a fitted effect of over 60% in size
#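 Screening of KB-3-1 cells (DMEM, 10% FBS, phenol-red free) ran from lowest to highest compound concentration; after 72 h at 37 °C viability was read luminescently and curves fitted.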
# MCF10A rerep: induces DNA re-replication in MCF 10a normal breast cells | MCF 10A DNA re-replication, Hoechst nuclear intensity, 48 h | Potency, µM (titrated, usually from 46.1 µM), without a hit: at the top dose activity, positive = re-replication, actives largely listed as activators | actives 2.9% (n = 350,000) | AID 624296; further: % of control where 0% means no effect; nearly all actives have a fitted effect of over 50% in size
# 12-LOX inh: ALOX12 (human) lipoxygenase inhibition | AID 1671190 | Potency, µM (titrated, usually from 108 µM), inactives show at the highest dose activity change, negative = inhibition, hits mostly inhibitors | actives 1.1% (n = 580,000) | purified 12hLO, xylenol orange hydroperoxide absorbance; further: on the % scale 0 is the no-effect control and ±100 the full control effect
# Target sequence (P18054 whole entry, looked up): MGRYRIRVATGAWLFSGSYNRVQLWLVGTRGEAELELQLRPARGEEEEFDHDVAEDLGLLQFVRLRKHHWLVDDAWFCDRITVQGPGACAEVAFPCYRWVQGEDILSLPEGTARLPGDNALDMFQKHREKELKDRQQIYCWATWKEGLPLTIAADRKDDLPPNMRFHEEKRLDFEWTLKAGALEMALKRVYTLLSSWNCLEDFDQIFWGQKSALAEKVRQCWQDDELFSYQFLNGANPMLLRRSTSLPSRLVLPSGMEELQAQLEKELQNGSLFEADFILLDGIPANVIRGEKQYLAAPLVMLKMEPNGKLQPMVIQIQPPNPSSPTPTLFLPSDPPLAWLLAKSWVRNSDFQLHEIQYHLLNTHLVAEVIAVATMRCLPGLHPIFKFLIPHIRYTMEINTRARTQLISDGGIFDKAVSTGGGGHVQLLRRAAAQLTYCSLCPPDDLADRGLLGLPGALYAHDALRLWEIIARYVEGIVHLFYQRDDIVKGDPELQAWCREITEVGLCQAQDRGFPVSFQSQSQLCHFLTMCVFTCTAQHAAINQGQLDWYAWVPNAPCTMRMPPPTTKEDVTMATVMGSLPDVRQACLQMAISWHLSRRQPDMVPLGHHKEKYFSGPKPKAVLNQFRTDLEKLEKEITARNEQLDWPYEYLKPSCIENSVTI
#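 Hydroperoxide product was detected by ferrous iron/xylenol orange as the 573 to 405 nm absorbance ratio. Arachidonic acid at 40 uM (final) was turned over for 30 min at room temperature by 150 nM human 12hLO, pH 7.0 Hepes buffer, after 15 min compound preincubation.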
# KB-V1 cytotox: kills drug-selected multidrug resistant KB-V1 cells; KB-V1 MDR cells viability, CellTiter-Glo, 72 h; Potency, µM (series often up to 46.1 µM), hits mostly cytotoxic; actives 3.4% (n = 400,000); AID 1347076; further: on the % scale 0 is the no-effect control and ±100 the full control effect; nearly all actives have a fitted effect of over 60% in size
#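 Drug-selected KB-V1 cells, grown in DMEM lacking phenol red with 10% FBS, receive compound titrations; after three days at 37 degrees C, surviving cell ATP is quantified by CellTiter-Glo luminescence and responses normalized and curve-fitted.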
# SW480 rereplic: DNA re-replication induction in SW480 cells; SW480 DNA re-replication, Hoechst DNA content imaging, 48 h; Potency, µM (series often up to 46.1 µM), for the others: top-dose re-replication activation, actives largely listed as activators; actives 1.8% (n = 340,000); further: % of control where 0% means no effect; nearly all actives have a fitted effect of over 55% in size
#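 Image-based read-out: total Hoechst fluorescence of nuclei (405 nm excitation, 500-530 nm emission), with hits raising the fraction of high-intensity nuclei. SW480 colon cells incubated 48 hr with compounds at 37 C.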
# The depositor's hits bear a star; i = inactive; u = inconclusive; x = not tested or not shown; ! = not confirmed by another sample; [ ] = remark or other dose. Unless noted, the call rests on the fitted dose curve; in most records, active means well fitted curve in the direction sought with a large enough effect; inconclusive means small, poorly fitted or top-dose-only effect, or another doubt; inactive means no such curve, though single readings can be large; an effect the other way counts as inactive or inconclusive. Potency means the concentration at half of the fitted maximal effect.
SMILES,PINK1 modulator,KB-3-1 tox,MCF10A rerep,12-LOX inh,KB-V1 cytotox,SW480 rereplic
Cn1c(O)c(C(=Nc2ccccc2)SCc2ccc(Cl)cc2)c(=O)n(C)c1=O,3%,u,u,16µM*,5.2µM*,28%
O=C1NC(=S)N(c2ccccc2F)C(=O)/C1=C\c1cccs1,-2%,u,u,32µM*,u,u
COc1ccc(NC(=O)CN(C)C(=O)CSC(c2ccccc2)c2ccccc2)cc1,-1%,u,-1%,u,i,12%
CCOC(=O)[C@]12Cc3cc(C)ccc3[C@H]1N(C)C(=O)c1cc(OC)ccc12,0%,7.3µM*,x,0%,i,x
CC(C)C12CN3CN(C1)CC(C(C)C)(C3)C2=O,x,x,x,0%,x,x
Nc1nc(F)nc2c1ncn2[C@@H]1O[C@H](CO)[C@@H](O)[C@H]1O,-1%,1.2µM*,4.1µM*!,-5%,1.5µM*,u
CC(=O)OCC12CC(OC(=O)CC(C)C)C(C)=CC1OC1C(O)C(OC(C)=O)C2(C)C12CO2 (configuration not stated),-2%,0.0092µM*,u,11%,u,u
CCOC(=O)[C@]12Cc3cc(OC)c(OC)cc3[C@H]1N(Cc1ccccc1)C(=O)c1ccccc12,0%,i,11%,1%,u,-4%
C#C[C@]1(O)CCC2C3C(=O)C=C4C(Cl)=CCC[C@]4(C)C3CC[C@@]21C (some centres not stated),7%,i,18µM*,-4%,i,u
O=C(O)c1cc(Cl)c(O)c(Cl)c1,x,x,x,0%,x,x
CN(C)CCOc1ccc(/C(=C(/CCCl)c2ccccc2)c2ccccc2)cc1,2%,i,4.6µM*,u,u,-102%
c1ccc2c(c1)[nH]c1cnccc12,0%,i,0%,3%,i,-7%
CCOC(=O)C1(CCCc2ccccc2)CCN(C2CCCC2)CC1,3%,u,u,-13%,i,16µM*
Cc1c(C=O)c2ccccc2n1Cc1ccccc1,1%,i,7%,0%,i,1%
C#C[C@]1(O)CC[C@H]2[C@@H]3CCC4=CC(=O)CC[C@]4(C)[C@H]3CC[C@@]21C,1%,i,6%,-11%,i,-6%
Clc1ccc([C@H](Cn2ccnc2)OCc2csc3c(Cl)cccc23)c(Cl)c1,x,x,4%[20.6 µM],x,x,0%[20.6 µM]
O=C(c1ccc(Cl)cc1)C1CCCN(Cc2ccc3c(c2)OCCO3)C1 (configuration not stated),8%,i,u,-21%,i,-15%
O=C(O)c1ccccc1-c1ccc(C=C2C(=O)N(c3ccccc3)C(=S)N(c3ccccc3)C2=O)o1,0%,i,u,32µM*,u,u
COc1ccccc1CNC(=O)[C@H]1CN2CC[C@H]1C[C@@H]2Cn1cc(C2(O)CCCC2)nn1,x,x,x,15%,x,x
Cc1cc(N2CCNC[C@H]2C)ccc1N1CCN[C@H](C)C1,x,x,x,40µM*,x,x
Cn1cc(C(=O)OCC(=O)NC(=O)NC(C)(C)C)c2ccccc21,x,x,x,9%,x,x
Cc1cccc(OCC(=O)N2CCC3(CC2)c2nccn2-c2ccccc2CN3C)c1,x,x,x,44%,x,x
COc1ccc(OC)c(-n2c(O)c(C=Nc3c(C)n(C)n(-c4ccccc4)c3=O)c(=O)[nH]c2=O)c1,0%,i,u,-3%,i,u
CC(C)N1C[C@@H]2OCC(=O)N(Cc3ccccn3)[C@@H]2C1,x,x,x,61%[176 µM],x,x
FC(F)(F)CN1C2CCC1CN(c1cncnc1)C2,x,x,x,1%[12.5 µM],x,x
SMILES,PINK1 modulator,KB-3-1 tox,MCF10A rerep,12-LOX inh,KB-V1 cytotox,SW480 rereplic
CC(=O)O[C@@H]1[C@@H](O)C2OC3C=C(C)C(=O)[C@@H](O)[C@]3(CO)C1(C)C21CO1 (some centres not stated),x,x,x,7%,x,x
O=C(CNC(=O)c1ccc(Br)cc1)Nc1ccc(Br)cc1C(=O)c1ccccc1,4%,i,1%,-12%,i,-3%
CCCC(C)NC(=O)COC(=O)c1c(C)n(C2CC2)c2ccc(OC)cc12 (configuration not stated),x,x,x,7%,x,x
CC(C)C(NC(=O)C(C(C)C)N(C)C)C(=O)N(C)C(C(=O)N1CCCC1C(=O)N1CCCC1C(=O)NCc1ccccc1)C(C)C (configuration not stated),6%,u,u,u,21µM*,u
CC(C)(C)c1ccc(-c2cn(C[C@H]3CC4CCN3C[C@@H]4C(=O)Nc3ccccc3)nn2)cc1 (some centres not stated),x,x,x,5%,x,x
N=C(N)c1c(O)n(C2CCCCC2)c(=O)n(C2CCCCC2)c1=O,-5%,21µM*,u,0%,i,u
CC1CC2C(C(O)CC3(C)C(O)CCC23)C2(C)CCC(=O)C=C12 (configuration not stated),0%,12µM*,7%,-5%,6.5µM*,6%
CCOC(=O)[C@]12Cc3cc(Cl)ccc3[C@H]1N(Cc1ccccc1)C(=O)c1cc(OC)ccc12,-1%,2.6µM*,x,u,7.3µM*,x
Cc1ccc(-n2c(/C=C\c3ccc(F)c(F)c3)nc3ccccc3c2=O)c(C)c1,0%,2.9µM*,x,4%,4.1µM*,x
c1ccc(C2=NOC3(CCCN(Cc4ccccn4)C3)C2)cc1 (configuration not stated),x,x,x,-7%[6.33 µM],x,x
CC(C)(C)NC(=O)NC(O)C(Cl)(Cl)Cl (configuration not stated),x,x,x,-21%,x,x
CCOC(=O)[C@]12Cc3cc4ccccc4cc3[C@H]1N(Cc1ccccc1)C(=O)c1cc(OC)ccc12,-1%,5.8µM*,x,u,16µM*,x
Cc1nc(-c2ccccc2Br)cc([C@H]2CN3CC[C@H]2C[C@@H]3CNC(=O)c2ccccc2)n1,x,x,x,8%,x,x
Cc1ccc(N2C(=O)NC(=O)/C(=C\c3cccn3C(C)(C)C)C2=O)cc1,2%,i,9%,-15%,i,u
N#CC1c2ccccc2-n2nncc2CN1Cc1cc(Cl)cc(Cl)c1 (configuration not stated),4%,5.8µM*,6.5µM*,u,u,u
CC(C)Oc1cc(-n2c(=S)[nH]c3ccccc3c2=O)c(Cl)cc1Cl,u,u,84%,0%,23µM*,9%
CC1CCC(NCCc2ccc3c(c2)OCO3)CC1 (configuration not stated),-2%[38.3 µM],i,u,u,u,41%
Cc1ccc(-n2c(O)c(/C=C3/C(c4ccccc4)=Nc4ccccc43)c(=O)[nH]c2=O)cc1,8%,3.7µM*,5.2µM*,u,u,3.7µM*
CCOC(=O)[C@]12Cc3c(cc(OC)c(OC)c3OC)[C@H]1N(C)C(=O)c1ccccc12,0%,u,x,92%,i,x
O=C(c1cccs1)C1CCCN(Cc2nc(-c3ccccn3)no2)C1 (configuration not stated),x,x,x,52%,x,x
